Results published in PubChem BioAssay (NCI).
Compounds without any hit were thinned out: in the full panel of roughly 83,000, 20% have a hit.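 96-well plates, one dose, 48 hours. Percent growth reported; active if below 10.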 Unmarked numbers belong to inactive results. Activity calls are given as the source filed them.

These molecules were tested on HL-60(TB) leukemia (assay: NCI-60 one-dose screen, 48 h (100 = growth as untreated, 0 = no growth, -100 = all killed)). Conditions: 10 µM unless noted.

Compound	growth
NC(=O)NS(=O)(=O)c1ccc(N2N=C(C(F)(F)F)CC2c2cc(C(F)(F)F)cc(C(F)(F)F)c2)cc1 (stereo not given)	38.7%
CCCCOc1c(N)cc(Cl)cc1C(=O)OCCN(CC)CC	51%
Cc1c2ccncc2c(C)c2c1c1ccccc1n2CCCCCC(=O)O	104%
CN(C)c1ccc(/C=C/c2sc3ccc4ccccc4c3[n+]2C)cc1	-41.8% (active)
O=C(Nc1ccc(CN2CCOCC2)cc1)c1[nH]ncc1Nc1ncnc2sccc12	-22% (active)
